From PubChem BioAssay
Hits are enriched below; roughly 2.3% of the tested compounds scored in any of these assays.
CHRM1 PAM = human M1 muscarinic receptor positive allosteric modulators, primary screen, CHO-K1 cells, Fluo-8 calcium fluorescence, 1536-well; 0.088% of 360,000 active; activation, % at 3 µM; Muscarinic acetylcholine receptor M1 (Homo sapiens), P11229; CHO-K1 hM1, ACh EC20; 0% = ACh EC20, 100% = maximal ACh; in the data active = activation above about 19%, passing the limit was not always enough
Target sequence (P11229 whole entry, looked up): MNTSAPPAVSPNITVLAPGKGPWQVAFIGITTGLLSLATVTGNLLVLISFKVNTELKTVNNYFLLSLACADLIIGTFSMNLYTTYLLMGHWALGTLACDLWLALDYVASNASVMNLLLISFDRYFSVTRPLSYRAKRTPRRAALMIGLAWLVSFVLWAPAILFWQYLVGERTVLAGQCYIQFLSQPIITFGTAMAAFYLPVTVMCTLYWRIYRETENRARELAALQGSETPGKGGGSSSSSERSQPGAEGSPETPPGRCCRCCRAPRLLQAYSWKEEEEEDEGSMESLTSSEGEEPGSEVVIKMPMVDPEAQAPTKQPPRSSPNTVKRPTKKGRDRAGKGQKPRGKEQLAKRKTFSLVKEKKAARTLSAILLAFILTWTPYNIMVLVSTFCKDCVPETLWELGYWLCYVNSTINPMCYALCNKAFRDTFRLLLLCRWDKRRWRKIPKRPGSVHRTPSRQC
M1 ag parental = counter-screen for M1 agonists: effect in parental CHO-K1 cells. 0.48% of 360,000 active. Fluo-8 calcium fluorescence; scaled to maximal ATP response, vehicle zero. AID 602248, 2012. activation, % at 3 µM; in the data active = activation above about 15%;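 also: untransfected CHO-K1 host cells lacking M1 receptor as counterscreen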
CHO-K1 Ca PAM = nonselective calcium activators in parental CHO-K1 cells, primary screen, counter-screen for M1 PAM project, cell-based, Fluo-8 calcium fluorescence, full deck, 1536-well; AID 602247, 2012; ATP EC20; 0% at ATP EC20, 100% at ATP max; activation, % at 3 µM; 0.02% of 360,000 active;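 active = activation above the run cutoff, the mean activation of all test compounds plus 3 SD, cut at about 40% in these data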;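 also: peak over basal fluorescence ratio in a 140 s read after ATP addition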
CHO-K1 Ca antag = M1 antagonist counterscreen hit in parental CHO-K1 cells | ATP-induced calcium, Fluo-8 fluorescence | inhibition, % at 3 µM | 0.6% of 360,000 active;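 active = inhibition above a per-plate cutoff, the plate's mean sample inhibition plus 3 SD, cut at about 24% in these data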;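 also: 0% = DMSO plus EC80 ATP and 100% = DMSO alone without ATP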
M1 antag = human M1 muscarinic receptor antagonists, primary screen, CHO-K1 cells, Fluo-8 calcium fluorescence, 1536-well. Muscarinic acetylcholine receptor M1 (Homo sapiens), P11229. CHO-K1 hM1, ACh EC80 antagonist. inhibition, % at 3 µM. 1.3% of 360,000 active;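 active = percent inhibition above its own plate's cutoff, namely the mean of that plate's compound wells plus 3 SD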;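 also: peak over basal fluorescence ratio during 140 s after agonist addition; 0% = ACh EC80 plus DMSO and 100% = DMSO alone without agonist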
M1 ag = human M1 muscarinic receptor agonists, primary screen, Fluo-8 calcium fluorescence, CHO-K1 cells, HTS; 0.33% of 360,000 active; CHO-K1 hM1, agonist mode; 0% DMSO, 100% acetylcholine EC100; activation, % at 3 µM;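 active = activation above the run's mean compound activation plus 3 SD, cut at about 16% in these data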;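 also: peak over basal fluorescence ratio within a 140 s kinetic read after compound addition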
An asterisk follows results filed as active.

CCOC(=O)C(=O)Nc1ccc(OCc2ccccc2)cc1 was read as CHRM1 PAM -2, M1 ag parental 6, CHO-K1 Ca PAM -1, CHO-K1 Ca antag 2, M1 antag 4 and M1 ag -3.
Screening COCOc1cccc(CN2CCC2(C)C(=O)Nc2ccc3c(c2)OCO3)c1 (stereo unspecified) returned CHRM1 PAM 3, M1 ag parental 2, CHO-K1 Ca PAM 30, CHO-K1 Ca antag -14, M1 antag 3 and M1 ag -1.
For Cc1ccccc1NC(=O)N1CCCC(c2nc(-c3ccc(C(C)C)cc3)no2)C1 (stereo unspecified) the results were CHRM1 PAM -5, M1 ag parental 17*, CHO-K1 Ca PAM 1, CHO-K1 Ca antag 7, M1 antag 13 and M1 ag -2.
For COc1ccccc1NC(=O)C1CCCCN1S(=O)(=O)c1ccc(F)cc1 (stereo unspecified) the results were CHRM1 PAM 3, M1 ag parental 0, CHO-K1 Ca PAM 2, CHO-K1 Ca antag 8, M1 antag -2 and M1 ag -7.
For CS(=O)(=O)N1CCN(C(=O)C2c3ccccc3Oc3ccccc32)CC1 the results were CHRM1 PAM -22, M1 ag parental 0, CHO-K1 Ca PAM -7, CHO-K1 Ca antag 6, M1 antag 47* and M1 ag -9.
COc1ccc(NS(=O)(=O)c2ccc(C(=O)N(C)Cc3cccs3)cc2)cc1 was read as CHRM1 PAM -7, M1 ag parental 20*, CHO-K1 Ca PAM -1, CHO-K1 Ca antag -8, M1 antag 2 and M1 ag 25*.
CCC(C)N(C(=O)Cn1c(Cl)nc2c1c(=O)n(C)c(=O)n2C)C1CCS(=O)(=O)C1 (stereo unspecified) was read as CHRM1 PAM 1, M1 ag parental 1, CHO-K1 Ca PAM -20, CHO-K1 Ca antag 7, M1 antag -5 and M1 ag 2.
O=C(c1ccc([N+](=O)[O-])cc1)N(Cc1cccs1)C1CCS(=O)(=O)C1 (stereo unspecified) was read as CHRM1 PAM 16, M1 ag parental 1, CHO-K1 Ca PAM 20, CHO-K1 Ca antag -13, M1 antag -18 and M1 ag -4.
Screening CC(=O)OC1C=CCC2C(=O)c3cccc(O)c3C(O)C12 (stereo unspecified) returned CHRM1 PAM -3, M1 ag parental 0, CHO-K1 Ca PAM 10, CHO-K1 Ca antag 3, M1 antag 5 and M1 ag 0.
Screening COC(=O)c1cc2ccsc2n1Cc1cc(=O)n2ccccc2n1 returned CHRM1 PAM -37, M1 ag parental 1, CHO-K1 Ca PAM -3, CHO-K1 Ca antag -3, M1 antag 77* and M1 ag -12.
For Cc1cccc(N=C2C(=O)Nc3c(Cl)cccc32)c1 the results were CHRM1 PAM 4, M1 ag parental 0, CHO-K1 Ca PAM 20, CHO-K1 Ca antag -13, M1 antag -10 and M1 ag -2.
Screening COc1ccc(C(=O)NC(=S)N2CCOCC2)cc1OC returned CHRM1 PAM 6, M1 ag parental 0, CHO-K1 Ca PAM -19, CHO-K1 Ca antag 7, M1 antag -1 and M1 ag -2.
Screening CC1Cn2c(nnc2-c2ccc(F)cc2)S1 (stereo unspecified) returned CHRM1 PAM 7, M1 ag parental 0, CHO-K1 Ca PAM -3, CHO-K1 Ca antag 26*, M1 antag -5 and M1 ag 0.
Cc1cc(C)nc(/N=C(\N)Nc2cccc(OCc3ccccc3)c2)n1 was read as CHRM1 PAM -28, M1 ag parental 46*, CHO-K1 Ca PAM -30, CHO-K1 Ca antag 22, M1 antag 59* and M1 ag 26*.
`COc1ccc([C@H]2C(C#N)=C([S-])N[C@](C)(O)[C@@H]2[n+]2ccccc2)cc1` gave CHRM1 PAM -25, M1 ag parental 1, CHO-K1 Ca PAM 6, CHO-K1 Ca antag 3, M1 antag 74* and M1 ag -9.
Screening CC1CCN(C(=O)CCS(=O)(=O)c2cc3c(cc2Cl)NC(=O)CO3)CC1 returned CHRM1 PAM 3, M1 ag parental 1, CHO-K1 Ca PAM 20, CHO-K1 Ca antag -6, M1 antag -12 and M1 ag -1.
`COc1ccc(C(=O)Nc2nnc(SCC(=O)NC3CC3)s2)cc1` gave CHRM1 PAM 0, M1 ag parental 0, CHO-K1 Ca PAM -6, CHO-K1 Ca antag -4, M1 antag 6 and M1 ag -2.
COc1ccc(C(N)c2csc(Nc3ccc(S(C)(=O)=O)cc3)n2)cc1 (stereo unspecified) was read as CHRM1 PAM 10, M1 ag parental 1, CHO-K1 Ca PAM 18, CHO-K1 Ca antag -7, M1 antag -12 and M1 ag -4.
Screening O=Cc1cc(Cl)ccc1OCCN1CCC(Cc2ccccc2)CC1 returned CHRM1 PAM -25, M1 ag parental 3, CHO-K1 Ca PAM 22, CHO-K1 Ca antag -5, M1 antag 55* and M1 ag -7.
`COC(=O)c1ccc(CN2CCCC(CNC(=O)Cc3ccc(OC)cc3)C2)cc1` (stereo unspecified) gave CHRM1 PAM -6, M1 ag parental 1, CHO-K1 Ca PAM 6, CHO-K1 Ca antag -13, M1 antag 14 and M1 ag 30*.
`Clc1ccc(-c2cnc3n2CCCCC3)cc1` gave CHRM1 PAM -22, M1 ag parental 4, CHO-K1 Ca PAM 18, CHO-K1 Ca antag -17, M1 antag 41* and M1 ag -7.
CCN(CC)c1ccc(C=C2SC(=S)NC2=O)cc1 was read as CHRM1 PAM -36, M1 ag parental 15, CHO-K1 Ca PAM -6, CHO-K1 Ca antag 21, M1 antag 83* and M1 ag 111*.
`C=CC#CC[N+]1(CC#Cc2ccccc2)CCOCC1` gave CHRM1 PAM -3, M1 ag parental -1, CHO-K1 Ca PAM 3, CHO-K1 Ca antag 0, M1 antag -3 and M1 ag -13.
For CC1(C(=O)NS(=O)(=O)c2cccc(F)c2)CCN1C(=O)C1(c2ccc(Cl)cc2)CCC1 (stereo unspecified) the results were CHRM1 PAM 8, M1 ag parental 0, CHO-K1 Ca PAM 12, CHO-K1 Ca antag -13, M1 antag -17 and M1 ag -3.
Cc1ccccc1NC(=O)N1CCCC(c2nc(-c3ccc(F)cc3)no2)C1 (stereo unspecified) was read as CHRM1 PAM -4, M1 ag parental 4, CHO-K1 Ca PAM 5, CHO-K1 Ca antag -9, M1 antag -6 and M1 ag -6.
